This note sets out measurements from PubChem BioAssay AID686979 (National Center for Advancing Translational Sciences (NCATS), 2013).

In all, about 420,000 compounds went through this assay and about 50,000 (12%) were called active. Roughly 26% stayed inconclusive and do not appear here. Calls follow the shape of the dose curve; as a rule, active = well fitted inhibition curve with a large enough effect; inconclusive = small, poorly fitted or top-dose-only effect; inactive = flat fitted curve, though single readings scatter. The entries come from a sample that favours actives as a whole. Entries that show only a call come without a potency.
Potency is read from the fitted curve at half-maximal effect.

A short description of this assay: qHTS for Inhibitors of human tyrosyl-DNA phosphodiesterase 1 (TDP1): qHTS in cells in presence of CPT. Also: nearly all actives have a fitted effect of over 55% in size. The conditions noted are these: chicken DT40 Tdp1-/-;hTDP1 cells + 20 nM CPT, ATP luminescence, 48 h; series mostly up to 46.2 µM. The gist of the method:
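Cell growth measured by CellTiter-Glo luminescence after a minimum 48 h, 37 C compound exposure with 20 nM CPT in Tdp1-knockout DT40 cells stably expressing hTDP1, seeded 400/well; qHTS titration format.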
(qHTS replaces the single test concentration by a dilution series.)
For the molecule `CC(=O)N(CC(O)CO)c1c(I)c(C(=O)NCC(O)CO)c(I)c(C(=O)NCC(O)CO)c1I` (configuration not stated), the Potency entry was “inactive”.
The same measure for `O=[N+]([O-])c1ccc(S(=O)(=O)Nc2cccc(-c3ccc(N4CCCC4)nn3)c2)cc1`: “inactive”.
For the molecule `Cc1cc(N=Nc2ccc3ccccc3c2)ccc1O`, the Potency result was “inactive”.
The same measure for `O=C(CCNC(=O)c1ccccc1Cl)NN=Cc1ccco1`: “inactive”; for `CC1(C)CC(=O)C=C(c2ccccc2CO)C1=O`: “inactive”.
Regarding `CCOC(=O)c1nnn(CC(=O)NC(=O)Nc2ccccc2F)c1C(=O)OCC`, the Potency entry is “inactive”.
With `O=C(COC(=O)COc1cccc(F)c1)NCC1CCCCC1`, the Potency entry was “inactive”.
The result for `COc1cccc(/C=C2/SC(=S)N(CC(=O)NC3C=CS(=O)(=O)C3)C2=O)c1` (configuration not stated) reads “inactive”.
On to `CCCCc1nc(SCC(=O)Nc2nnc(C(C)C)s2)n[nH]1`, for which the Potency result is “inactive”.
`COc1cccc(CNC(=O)[C@@H]2CCCN2C(=O)[C@@H]2CCCN2C(=O)c2ccccc2)c1`: the Potency entry is “inactive”.
The same measure for `CC1(C)CC(=O)C=C(Nc2ccccc2)C1`: “inactive”; for `O=C(Cc1cccs1)Nc1ccc([N+](=O)[O-])cc1`: “inactive”.
As for `COc1ccc(-c2ccc(=O)n(CC(=O)Nc3ccc(Br)cc3F)n2)cc1`, the Potency result was “inactive”.
Take `Cc1cccc(CSc2nnc(C)c(=O)n2N)c1`: the Potency entry is “inactive”.
As for `O=C(O)C1CCCN(CCC=C(c2ccccc2)c2ccccc2)C1` (configuration not stated), the Potency entry is “inactive”.
As to `O=c1ccc(S(=O)(=O)N2CCCC2)cn1Cc1nc(-c2ccccc2)no1`, the Potency entry is “inactive”.
Take `COc1ccc(CN2C3CCCC2CC(NC(=O)c2cccc(F)c2)C3)cc1` (configuration not stated): the Potency result was “inactive”.
The same measure for `CC(OC(=O)c1ccc2ccccc2n1)C(=O)c1ccccc1` (configuration not stated): “inactive”; for `Cc1cccc(CSc2ccc(-c3cccs3)nn2)c1`: “inactive”.
For the molecule `COc1ccccc1Oc1ccc(N2CC(C(=O)OCC(=O)c3ccc(F)cc3)CC2=O)cc1` (configuration not stated), the Potency result was “inactive”.
Consider `Cc1csc(=Nc2ccccc2)n1CCO`, for which the Potency entry was “inactive”.
As to `O=C(c1cc(S(=O)(=O)N2CCOCC2)ccc1Cl)N1CCOCC1`, the Potency result is “inactive”.
As for `O=C(c1cc(C(=O)N2CCN(c3ccc(F)cc3)CC2)cc([N+](=O)[O-])c1)N1CCN(c2ccc(F)cc2)CC1`, the Potency was 8.2 µM (active).
`O=S(=O)(Nc1ccc(-n2cnnn2)cc1)c1ccc(Cl)cc1`: the Potency result was “inactive”.
Consider `COc1ccc(N(Cc2ccccc2)S(=O)(=O)c2cccc(C(=O)O)c2)cc1`, for which the Potency entry is “inactive”.
For the molecule `COc1ccccc1CNC(=O)CCCn1c(=O)c2ccccc2n(CC(=O)Nc2ccc(C)cc2Cl)c1=O`, the Potency is 14.6 µM (active).
The result for `CC(=O)Nc1ccc(NC(=O)CSc2nnnn2C2CCCCC2)cc1` reads “inactive”.
Consider `Cc1cc(C)c(NC(=O)c2cc3sc(Cl)cc3n2C)c(C)c1`, for which the Potency entry was “inactive”.
On to `CCC1Oc2ccccc2N(CC(=O)NCCCN2CCN(CC)CC2)C1=O` (configuration not stated), for which the Potency result is “inactive”.
With `O=C(O)C(=Cc1ccccc1[N+](=O)[O-])c1ccccc1`, the Potency result is “inactive”.
In the case of `FCOC(C(F)(F)F)C(F)(F)F`, the Potency result was “inactive”.
On to `COC(=O)Nc1ccc(S(=O)(=O)Nc2cc(OC)nc(OC)n2)cc1`, for which the Potency result was “inactive”.
With `COc1ccc(Nc2nc(Cl)nc(NCc3ccco3)n2)cc1`, the Potency entry was “inactive”.
Consider `COc1ccc(NC(=O)C2CCC(CNC(=O)[C@@H]3Cc4ccccc4CN3)CC2)cc1` (some centres not stated), for which the Potency result is “inactive”.
`C/C(=N\NC(N)=S)c1cccnc1`: the Potency entry was “inactive”.
As to `COc1ccc(Cl)cc1NC(=O)CN(C)C(=O)c1ccc2n[nH]nc2c1`, the Potency result is “inactive”.
Take `CNC(=O)COC(=O)c1cc(-c2ccc(OC)cc2)nc2ccccc12`: the Potency entry is “inactive”.
The result for `CCCCc1ccc(NS(=O)(=O)c2cccc(C(=O)N3CCCN(C)CC3)c2)cc1` reads 23.1 µM (active).
As for `O=C(CN1C(=O)NC2(CCCCCCC2)C1=O)NCc1ccc(F)cc1`, the Potency is 16.4 µM (active).
With `O=[N+]([O-])c1ccccc1NCc1ccccc1Cl`, the Potency entry is “inactive”.
On to `CCC(C)(C(=O)Nc1ccccc1C)N(C(=O)CNC(C)=O)c1ccc(C)cc1` (configuration not stated), for which the Potency result is “inactive”.
For the molecule `CC1(C(=O)O)CCC(C(=O)Nc2ccc(Cl)c(Cl)c2)C1(C)C` (configuration not stated), the Potency entry was “inactive”.
Take `Cc1ccc(C)c2sc(NC(=O)c3ccc(S(=O)(=O)N4CCCC4)cc3)nc12`: the Potency is 29.1 µM (active).
As for `CCOc1cc(/C=C(\C#N)C(=O)Nc2ccccc2C)ccc1OCc1cc(=O)n2nc(CC)sc2n1`, the Potency result is “inactive”.
On to `O=C(O)c1ccc(S(=O)(=O)c2ccccc2)s1`, for which the Potency result was “inactive”.
For `COc1ccccc1Cc1nc(-c2ccc(C)cc2)no1`, the Potency result is “inactive”.
`CCCC(=O)NC(=S)Nc1ccc(CN2CCOCC2)cc1`: the Potency result was “inactive”.
`CN(CC(=O)Nc1ccccc1Cl)C(=O)c1ccccc1SCC(=O)N1CCCC1`: the Potency entry was “inactive”.
In the case of `Cc1nn2cc(-c3ccc(Cl)cc3)cnc2c1Br`, the Potency entry is “inactive”.
The result for `COc1ccc2oc(-c3cccc(NC(=O)CSc4ccc(Cl)cc4)c3)nc2c1` reads 20.6 µM (active).
`N[C@@H](Cc1ccccc1)C(=O)N1CCOCC1`: the Potency result is “inactive”.
`COc1cccc(CNC(=O)c2ccc3c(Cl)c4c(nc3c2)CCCC4)c1`: the Potency result was “inactive”.
For the molecule `CCSCc1nc(N)nc(NCCc2ccccc2)n1`, the Potency result is “inactive”.
Turning to `CC1CCC(N2CC(=O)N(CCC3=CCCCC3)C(c3ccc(F)cc3)C2=O)CC1` (configuration not stated), the Potency is 13 µM (active).
Regarding `Cc1cccc(C)c1NC(=O)CNC(=O)c1ccc(N2CCOCC2)c([N+](=O)[O-])c1`, the Potency entry was “inactive”.
The same measure for `COc1ccc(S(=O)(=O)Nc2ccc3oc(C)c(C(C)=O)c3c2)cc1`: 3.26 µM (active); for `CCOC(=O)Nc1ccc(S(=O)(=O)N(C)C(C)C)cc1`: “inactive”.
Regarding `CCCCC(=O)OC1=CN(Cc2ccccc2)S(=O)(=O)c2ccccc21`, the Potency result was “inactive”.
As for `CCOC(=O)N1CCN(Cc2nc3cc(NC(C)=O)ccc3n2C)CC1`, the Potency entry is “inactive”.
As to `CCc1ccccc1NC(=O)/C(=C/c1ccccc1)c1ccccc1`, the Potency was 20.6 µM (active).
For the molecule `Nc1ccc(S(=O)(=O)NC(=O)c2ccccc2)cc1`, the Potency entry is “inactive”.
With `COc1ccc(C(=O)CN2C(=O)NC(C)(c3ccc(C)cc3)C2=O)cc1OC` (configuration not stated), the Potency entry is “inactive”.
The result for `CCOC(=O)C1=C(CN2CCc3ccccc32)NC(=O)NC1c1cccc([N+](=O)[O-])c1` (configuration not stated) reads 14.1 µM (active); that for `O=C(O)CCCCCCCCCC[n+]1ccccc1`, “inactive”.
For the molecule `COc1cc(OC)cc(-c2nc3nc(C)c(CCC(=O)Nc4ccccc4)c(C)n3n2)c1`, the Potency is 14.6 µM (active).
Regarding `COc1ccc(NC(=O)c2cnc(Nc3ccc(C)c(Cl)c3)c3ccccc23)cc1OC`, the Potency entry is “inactive”.
Consider `CCN(CC)Cc1cc(C(C)=O)ccc1O`, for which the Potency result is “inactive”.
The result for `COc1cc(SC)ccc1C(=O)N(Cc1ccccc1)c1ccccc1` reads “inactive”.
The same measure for `COc1cc2c(cc1NC(=O)CN1CCN(S(=O)(=O)c3ccc(F)cc3)CC1)oc1ccccc12`: “inactive”.
Consider `Cc1[nH]c(C)c(S(=O)(=O)N2CCN(c3cccc(C(F)(F)F)c3)CC2)c1C(=O)N1CCCC1`, for which the Potency was 18.4 µM (active).
As to `Cc1nnsc1C(=O)NCc1c(F)cccc1Cl`, the Potency entry is “inactive”.
`COc1ccc(F)c(CN2CCC3(CCC(CNC(=O)c4ccn(C)n4)O3)CC2)c1` (configuration not stated): the Potency result was “inactive”.
As to `Cc1oc(-c2ccccc2F)nc1CN1CCC(C(=O)NCCc2ccc(Cl)cc2)CC1`, the Potency is 13 µM (active).
Regarding `NC(=O)C1CCN(C(=O)c2ccc(C(F)(F)F)cc2)CC1`, the Potency result was “inactive”.
In the case of `COc1ccc(C)cc1-n1c(-c2ccc(C)cc2)cc2c1CC(C)(C)CC2=O`, the Potency was 8.2 µM (active).
For `Cc1cc(C)cc(OCC(=O)NNC(=O)CCN2C(=O)c3ccccc3C2=O)c1`, the Potency result is “inactive”.
`CCOc1ccc(NC(=O)CN(C)C(=O)CSc2ccccc2)cc1OCC`: the Potency result is “inactive”.
Consider `CCCCN(C)CCCNC(=O)CN1N=C(c2ccc(OC)cc2)CCC1=O`, for which the Potency entry was “inactive”.
`Cc1ccc(S(=O)(=O)Nc2ccccc2CNc2c(C)n(C)n(-c3ccccc3)c2=O)cc1`: the Potency entry was “inactive”.
`COc1cccc(CNC(=O)c2nnn(CC(=O)Nc3cc(Cl)ccc3C)c2N)c1`: the Potency entry was “inactive”.
Take `CCCCn1c(N)c(N(CCC(C)C)C(=O)c2ccc([N+](=O)[O-])o2)c(=O)[nH]c1=O`: the Potency result was “inactive”.
As to `Cc1nn2c3cc(N4CCOCC4)ccc3nc2c2ccccc12`, the Potency entry is “inactive”.
With `CN(CC(=O)Nc1cccc(F)c1)C(=O)CC1CCCC1`, the Potency result was “inactive”.
With `Cc1ccc(O)c(NC(=O)c2cc(-c3ccc(F)cc3)no2)c1`, the Potency entry is “inactive”.
With `CCOc1ccc(S(=O)(=O)NCCC(=O)NCC2CCCO2)cc1` (configuration not stated), the Potency result was “inactive”.
Consider `CC1CN(C(=O)COC(=O)c2cccc(NS(=O)(=O)c3ccccc3)c2)CC(C)O1` (configuration not stated), for which the Potency result was “inactive”.
On to `CCCCn1c(SCC(=O)N2CCOCC2)nc2c1c(=O)n(C)c(=O)n2C`, for which the Potency entry was “inactive”.
Turning to `Cc1cc(C)nc(NS(=O)(=O)c2ccc(NC(=O)c3cc(=O)c4ccc(C)c(C)c4o3)cc2)n1`, the Potency entry was “inactive”.
Take `COc1ccc(-n2c(SCC(=O)Nc3ccc(Cl)c(C)c3)nc3n[nH]c(C)c3c2=N)cc1`: the Potency is 13 µM (active).
The same measure for `CC(=O)Nc1ccc(S(=O)(=O)NC(C)C(=O)OCCOc2ccc(F)cc2)cc1` (configuration not stated): “inactive”; for `Cc1cc(C)c(S(=O)(=O)c2ccccc2)c(OC(=O)c2c(F)cccc2Cl)n1`: “inactive”.
Turning to `Cc1cc(N/N=C\c2ccc(Br)cc2)nc(-n2nc(C)cc2C)n1`, the Potency was 1.64 µM (active).
As to `CC(C)=N/N=C1/NC(=O)C(Cc2ccccc2)S1` (configuration not stated), the Potency entry is “inactive”.
Regarding `CC(=O)c1ccc(N2Cc3ccccc3C2)cc1`, the Potency result was “inactive”.
Regarding `COc1ccc(C(C(=O)NCc2ccccc2)n2c(=O)c(-c3ccccc3)nc3ccccc32)cc1` (configuration not stated), the Potency is 14.6 µM (active).
With `COc1ccc(S(=O)(=O)NCCCc2ccccc2)cc1`, the Potency entry was “inactive”.
In the case of `Cc1cc(C(F)(F)F)nc(SCC(=O)Nc2nccs2)n1`, the Potency entry is “inactive”.
As for `CCN(CC)S(=O)(=O)c1ccc2[nH]c(=O)cc(C(=O)N(C)C3CCS(=O)(=O)C3)c2c1` (configuration not stated), the Potency entry was “inactive”.
Turning to `O=C1CCCN1C(=O)COc1ccc([N+](=O)[O-])cc1`, the Potency entry is “inactive”.
For `Cc1ccc(-c2ccc(CN3C(C(C)C)C(=O)N(Cc4cn(CCC5OCCO5)nn4)CCS3(=O)=O)cc2)cc1` (configuration not stated), the Potency is 16.4 µM (active).
For the molecule `Cc1nn(Cc2ccccc2)c(C)c1C(=O)NCCN1C(=O)S/C(=C\c2ccc(F)cc2)C1=O`, the Potency was 16.4 µM (active).
Turning to `COc1ccc(CCNCc2c(-c3ccccc3)n(C)c3ccccc23)cc1`, the Potency is 16.4 µM (active).
Regarding `Cc1c(Cl)cccc1NC(=O)C(=O)NCCc1csc2nc(-c3ccccc3F)nn12`, the Potency was 18.4 µM (active).
The same measure for `O=S(=O)(c1ccc(Cl)s1)N1CCC2(CC1)OCCO2`: “inactive”; for `CS(=O)(=O)C1=NN2C(=N)/C(=C\c3ccc(OCCOc4ccccc4)cc3)C(=O)N=C2S1`: “inactive”.
Turning to `CC(NC(=O)c1ccccc1)C(=O)Nc1ccccc1` (configuration not stated), the Potency result is “inactive”.
For the molecule `O=C(CSc1nnc(N2CCOCC2)n1-c1cccc(F)c1)N1CCN(c2ccccn2)CC1`, the Potency entry is “inactive”.
